About 280 (0.15%) of roughly 190,000 compounds were called active. No stated cut-off is given here; in the data, active means inhibition above about 27% (passing the limit was not always enough); inactive means the rest. Only a selection was taken, and actives are over-represented in it overall.
system: HCMV UL50-UL53 nuclear egress complex (human cytomegalovirus); experiment: HCMV nuclear egress complex disruptors – biochemical, HTRF (AID 1918969); conditions: HTRF UL50-UL53 interaction, normalized percent inhibition; hits give high values; concentration not given here

| SMILES | inhibition |
| --- | --- |
| O=S(=O)(Nc1ccc(-c2ccc(N3CCCCC3)nn2)cc1)c1ccc(F)cc1F | -38.3% (inactive) |
| CC1=C(C(=O)OC2CCCC2)C(c2coc3ccc(C)cc3c2=O)C2=C(CC(c3ccco3)CC2=O)N1 (configuration not stated) | -3.1% (inactive) |
| Cc1nnc(NC(=O)Cn2cnc3oc(C)c(C)c3c2=O)s1 | -21.8% (inactive) |
| O=C(CC1=NS(=O)(=O)c2ccccc2N1)N1CCN(C(c2ccccc2)c2ccccc2)CC1 | -9.6% (inactive) |
| CCc1nc(-c2cc(S(=O)(=O)N3CCC(C(=O)Nc4cccc(OC)c4)CC3)c(C)s2)no1 | -7.1% (inactive) |
| Cc1ccc(C)c(NC(=O)Cc2coc3ccc(C)cc23)c1 | -31.3% (inactive) |
| COc1ccc(CC(=O)OCC(=O)Nc2cc(C)ccc2C)cc1 | 20.6% (inactive) |
| CC1CCN(S(=O)(=O)c2ccc3ncn(CC(=O)N4CCCCC4C)c(=O)c3c2)CC1 (configuration not stated) | 3.7% (inactive) |
| CCN(CC)c1ccc2cc(-c3csc(-c4nc(-c5cc6ccc(N(CC)CC)cc6oc5=O)cs4)n3)c(=O)oc2c1 | -0.5% (inactive) |
| O=C(Nc1ccc2oc(-c3ccccc3Br)nc2c1)c1cccc([N+](=O)[O-])c1 | 7% (inactive) |
| C=C(C)C1Cc2c(C)nn(S(=O)(=O)c3ccc(C)cc3)c2C1 (configuration not stated) | -7.3% (inactive) |
| O=C(NC1CCCC1)c1cc(-c2ccccc2)on1 | -1.9% (inactive) |
| Nc1nc(Nc2ccccc2)sc1C(=O)c1ccc(Br)cc1 | -4.3% (inactive) |
| CC1CCN(C(=O)c2cn(C)cc3c(=O)n(-c4ccccc4)nc2-3)CC1 | -66.2% (inactive) |
| Cn1c(CCc2ccc(NC(=O)CN3C(=O)COc4ccccc43)cc2)nc2ccccc21 | -5.5% (inactive) |
| CC12CCOC1N(c1ccccc1)c1ccccc12 (configuration not stated) | -18.7% (inactive) |
| CCOC(=O)c1sc2cccc(F)c2c1S(=O)(=O)N1CC=C(c2ccccc2)CC1 | 6.4% (inactive) |
| COc1cc(=O)[nH]c(SC(C)C(=O)Nc2ccccc2)n1 (configuration not stated) | -5.6% (inactive) |
| CCOC(=O)c1c(NC(=O)CSc2nccn2C)sc2c1CCC(C)C2 (configuration not stated) | -12.2% (inactive) |

| SMILES | inhibition |
| --- | --- |
| Cc1ccc2nsnc2c1S(=O)(=O)NCCc1c(C)[nH]c2ccccc12 | -75.9% (inactive) |
| CC1=C(C(=O)OCCOc2ccccc2)C(c2cccnc2)C2=C(CC(c3ccc(Cl)cc3)CC2=O)N1 (configuration not stated) | -27.9% (inactive) |
| CC1(C)CC(=O)C2=C(C1)N(Cc1ccco1)C(=O)C2(NC(=O)c1cccs1)C(F)(F)F (configuration not stated) | -5.4% (inactive) |
| O=C(COC(=O)Cc1ccc(F)cc1)Nc1ccccc1 | 1.8% (inactive) |
| Cc1cc(C)cc(-n2c(CCC(=O)O)ccc2-c2cccs2)c1 | -19.7% (inactive) |
| O=C(CN1CCN(S(=O)(=O)c2ccc3[nH]c(=O)[nH]c3c2)CC1)N1CCCCCC1 | -26.1% (inactive) |
| C#CCN1C(=O)C(c2c(-c3ccc(Cl)cc3)[nH]c3c2c(=O)n(C)c(=O)n3C)c2ccccc21 (configuration not stated) | -14.2% (inactive) |
| COc1cc(OC)cc(C(=O)N2N=C(c3c(-c4ccccc4)c4cc(Br)ccc4[nH]c3=O)CC2c2ccco2)c1 (configuration not stated) | 0.4% (inactive) |
| NC(=O)c1ccc(-c2ccccc2)cc1C(N)=O | -28.2% (inactive) |
| Cc1noc(C)c1COc1ccc(C(=O)OCC(=O)Nc2sc3c(c2C(N)=O)CCC3)cc1 | 13.2% (inactive) |
| COc1nc(N)c(C#N)c(-c2ccccc2)c1C#N | 5.4% (inactive) |
| Cc1cc(C(=O)CSc2ccc(S(=O)(=O)N(C)C)cn2)c(C)n1-c1ncn[nH]1 | -15% (inactive) |
| CCn1c(=O)c(=O)n(CC)c2cc(N3CCCCC3)c(NC(=O)c3ccccc3)cc21 | -23.2% (inactive) |
| COc1ccc(NC(=O)CCCSc2nc3sc(C)c(C)c3c(=O)[nH]2)cc1 | -2.2% (inactive) |
| Cc1ccc(Sc2c(C)[nH]n(-c3ccccc3)c2=O)cc1 | -26% (inactive) |
| Clc1cccc(-c2cc(-c3nc(-c4ccccc4)no3)[nH]n2)c1 | -20.2% (inactive) |
| Cn1c(CNC(=O)OC(C)(C)C)nnc1SCc1c(F)cccc1Cl | -17% (inactive) |
| CCOc1ccc(N2CC(c3nc4ccccc4n3CCOc3ccc(OC)cc3)CC2=O)cc1 (configuration not stated) | -33.2% (inactive) |
| O=C(NN1C(=O)/C(=C/c2ccc(-c3ccc([N+](=O)[O-])cc3)o2)SC1=S)c1ccccc1[N+](=O)[O-] | -1.8% (inactive) |

| SMILES | inhibition |
| --- | --- |
| N#CCCn1cc(C=NCc2ccccc2)c(-c2cc3ccccc3o2)n1 | -30.5% (inactive) |
| O=C(CCc1nc2ccccc2s1)OCC(=O)c1ccco1 | -34.2% (inactive) |
| CCOc1cc(C=C2C(=O)NC(=O)NC2=O)ccc1OCCOCCOc1ccc(C)cc1 | 45.8% (active) |
| O=C(Cc1nc2ccccc2n1C(F)F)c1ccccc1 | -21.1% (inactive) |
| CC(NC(=O)NCc1ccccc1)c1nc(-c2ccncc2)n[nH]1 (configuration not stated) | 8.4% (inactive) |
| Cc1ccc(-n2c(=O)c3c(n4c(SCC(N)=O)nnc24)-c2ccccc2CC32CCCCC2)cc1 | -17.8% (inactive) |
| Cc1ccc(NC(=O)CCCc2nc3cccnc3n2CCC(C)C)cc1 | -10.6% (inactive) |
| COc1cc(-c2noc(-c3ccccc3)n2)ccc1OCC(=O)Nc1ccc(F)cc1 | -31.7% (inactive) |
| CCn1c(=O)c(=O)n(CC)c2cc(N3CCCCC3)c(NC(=O)c3ccc(Cl)cc3)cc21 | 62.9% (active) |
| CCOC(=O)c1c(C)oc2nc(COc3ncnc4c3cnn4-c3ccccc3)nc(N)c12 | -27.9% (inactive) |
| N#CCSc1nnc(-c2ccccc2)c2ccccc12 | -26.2% (inactive) |
| CC1(C)Cc2cccc(Oc3ncnc4sccc34)c2O1 | -13% (inactive) |
| Cc1ccc(C(=O)NCC(=O)NC2CC2)cc1 | -17.5% (inactive) |
| CC(C(=O)Nc1ccc(S(=O)(=O)N2CCCC2)cc1)N(C)Cc1ccc(F)cc1 (configuration not stated) | -5% (inactive) |
| COc1ccc(C2CC2/C(C)=N/O)cc1 (configuration not stated) | -8.3% (inactive) |
| CC(C)N(C(=O)CNc1cc(Cl)ccc1Cl)c1ccccc1 | -6.5% (inactive) |
| CCOC(=O)C1(c2ccccc2)CCCN1C(=O)CN1C(=O)c2ccccc2C1=O (configuration not stated) | -40.9% (inactive) |
| Cc1ccc(-n2ccnc(NCCc3ccccc3)c2=O)cc1 | -0.4% (inactive) |
| Cc1ccc(S(=O)(=O)N/N=C2/CSCC2NC(=O)c2ccccc2)cc1 (configuration not stated) | -22.7% (inactive) |

Reference: PubChem BioAssay AID1918969 (ICCB-Longwood Screening Facility, Harvard Medical School, 2023)
